# Experimental data: PubChem BioAssay AID1159580 (chemical genetic matrix, 2015)
# The whole screen tested about 5,500 compounds, of which about 2,000 (36%) were called active. Inconclusive results (about 18%) are left out. This is one part of the list. A number with no mark means an inactive call. Cut-off read from the data, not from the text of the source: active = normalized growth mostly below about 0.91 (no sharp cut-off); inconclusive = no clear call, values can overlap the other calls; inactive = mostly above about 0.92.
# Experiment: chemical genetic growth profiling, strain panel (AID 1159580);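 note: tested at 20 µM; growth read once vehicle control cultures reached saturation at 30 °C; 1 = growth at the plate median or of vehicle wells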
# Conditions: growth OD
compound,measurement,setting,value
CCCSc1ccc2nc(NC(=O)OC)[nH]c2c1,normalized growth,"S. cerevisiae deletion strains, locus YJR075W, strain HOC1, stronger effect = lower value",0.97
same,normalized growth,"S. cerevisiae deletion strains, locus YKL009W, strain mrt4, stronger effect = lower value",0.938
same,normalized growth,"S. cerevisiae deletion strains, locus YKL068W, stronger effect = lower value",0.972
same,normalized growth,"S. cerevisiae deletion strains, locus YKL085W, strain MDH1 (second series), stronger effect = lower value",0.986
same,normalized growth,"S. cerevisiae deletion strains, locus YKL085W, strain MDH1, stronger effect = lower value",0.986
same,normalized growth,"S. cerevisiae deletion strains, locus YKL160W, strain elf1, stronger effect = lower value",1.01
same,normalized growth,"S. cerevisiae deletion strains, locus YKL190W, strain CNB1, stronger effect = lower value",0.988
same,normalized growth,"S. cerevisiae deletion strains, locus YKR001C, strain vps1, stronger effect = lower value",0.882 (active)
same,normalized growth,"S. cerevisiae deletion strains, locus YKR026C, strain gcn3, stronger effect = lower value",1.01
same,normalized growth,"S. cerevisiae deletion strains, locus YKR091W, strain srl3, stronger effect = lower value",1.01
same,normalized growth,"S. cerevisiae deletion strains, locus YLL001W, strain dnm1, stronger effect = lower value",0.999
same,normalized growth,"S. cerevisiae deletion strains, locus YLL026W, stronger effect = lower value",1.01
same,normalized growth,"S. cerevisiae deletion strains, locus YLL041C, strain sdh2, stronger effect = lower value",1
same,normalized growth,"S. cerevisiae deletion strains, locus YLR027C, strain aat2, stronger effect = lower value",1
same,normalized growth,"S. cerevisiae deletion strains, locus YLR039C, strain RIC1, stronger effect = lower value",0.731
same,normalized growth,"S. cerevisiae deletion strains, locus YLR058C, strain SHM2, stronger effect = lower value",0.988
same,normalized growth,"S. cerevisiae deletion strains, locus YLR102C, strain apc9, stronger effect = lower value",0.973
same,normalized growth,"S. cerevisiae deletion strains, locus YLR113W, strain HOG1, stronger effect = lower value",0.979
same,normalized growth,"S. cerevisiae deletion strains, locus YLR221C, strain rsa3, stronger effect = lower value",1.01
same,normalized growth,"S. cerevisiae deletion strains, locus YLR258W, strain gsy2, stronger effect = lower value",1.01
same,normalized growth,"S. cerevisiae deletion strains, locus YLR262C, strain YPT6 (second series), stronger effect = lower value",0.874
same,normalized growth,"S. cerevisiae deletion strains, locus YLR262C, strain YPT6, stronger effect = lower value",0.732
same,normalized growth,"S. cerevisiae deletion strains, locus YLR268W, strain sec22, stronger effect = lower value",0.847 (active)
same,normalized growth,"S. cerevisiae deletion strains, locus YLR320W, strain mms22, stronger effect = lower value",1.01
same,normalized growth,"S. cerevisiae deletion strains, locus YLR330W, strain CHS5, stronger effect = lower value",0.982
same,normalized growth,"S. cerevisiae deletion strains, locus YLR342W, strain FKS1 (second series), stronger effect = lower value",1.01
same,normalized growth,"S. cerevisiae deletion strains, locus YLR342W, strain FKS1, stronger effect = lower value",1.02
same,normalized growth,"S. cerevisiae deletion strains, locus YLR357W, strain rsc2, stronger effect = lower value",0.975
same,normalized growth,"S. cerevisiae deletion strains, locus YLR370C, strain arc18, stronger effect = lower value",1
same,normalized growth,"S. cerevisiae deletion strains, locus YLR371W, strain rom2, stronger effect = lower value",0.967
same,normalized growth,"S. cerevisiae deletion strains, locus YLR384C, strain iki3, stronger effect = lower value",0.997
same,normalized growth,"S. cerevisiae deletion strains, locus YLR418C, strain cdc73, stronger effect = lower value",0.886
same,normalized growth,"S. cerevisiae deletion strains, locus YML016C, strain PPZ1, stronger effect = lower value",0.993
same,normalized growth,"S. cerevisiae deletion strains, locus YML032C, strain rad52, stronger effect = lower value",0.947
same,normalized growth,"S. cerevisiae deletion strains, locus YML120C, strain ndi1, stronger effect = lower value",1
same,normalized growth,"S. cerevisiae deletion strains, locus YML124C, strain tub3, stronger effect = lower value",0.202 (active)
same,normalized growth,"S. cerevisiae deletion strains, locus YMR058W, strain fet3, stronger effect = lower value",1.01
same,normalized growth,"S. cerevisiae deletion strains, locus YMR078C, strain ctf18, stronger effect = lower value",0.964
same,normalized growth,"S. cerevisiae deletion strains, locus YMR125W, strain sto1, stronger effect = lower value",1.02
same,normalized growth,"S. cerevisiae deletion strains, locus YMR129W, stronger effect = lower value",1.01
same,normalized growth,"S. cerevisiae deletion strains, locus YMR205C, strain PFK2, stronger effect = lower value",1.03
same,normalized growth,"S. cerevisiae deletion strains, locus YMR223W, strain ubp8, stronger effect = lower value",0.997
same,normalized growth,"S. cerevisiae deletion strains, locus YMR231W, strain pep5, stronger effect = lower value",1.03
same,normalized growth,"S. cerevisiae deletion strains, locus YMR263W, strain SAP30, stronger effect = lower value",0.941
same,normalized growth,"S. cerevisiae deletion strains, locus YMR307W, strain GAS1, stronger effect = lower value",1.19
same,normalized growth,"S. cerevisiae deletion strains, locus YNL067W, strain RPL9B, stronger effect = lower value",0.942
same,normalized growth,"S. cerevisiae deletion strains, locus YNL071W, strain lat1, stronger effect = lower value",1.02
same,normalized growth,"S. cerevisiae deletion strains, locus YNL128W, strain TEP1, stronger effect = lower value",0.989
same,normalized growth,"S. cerevisiae deletion strains, locus YNL153C, strain GIM3, stronger effect = lower value",0.0651 (active)
same,normalized growth,"S. cerevisiae deletion strains, locus YNL183C, strain NPR1, stronger effect = lower value",0.896
same,normalized growth,"S. cerevisiae deletion strains, locus YNL209W, strain ssb2, stronger effect = lower value",1
same,normalized growth,"S. cerevisiae deletion strains, locus YNL233W, strain BNI4, stronger effect = lower value",0.965
same,normalized growth,"S. cerevisiae deletion strains, locus YNL248C, strain rpa49, stronger effect = lower value",1
same,normalized growth,"S. cerevisiae deletion strains, locus YNL250W, strain rad50, stronger effect = lower value",0.999
same,normalized growth,"S. cerevisiae deletion strains, locus YNL271C, strain bni1, stronger effect = lower value",0.973
same,normalized growth,"S. cerevisiae deletion strains, locus YNL298W, strain CLA4, stronger effect = lower value",0.947
same,normalized growth,"S. cerevisiae deletion strains, locus YNL307C, strain MCK1, stronger effect = lower value",0.948
same,normalized growth,"S. cerevisiae deletion strains, locus YNL322C, strain KRE1 (second series), stronger effect = lower value",1.01
same,normalized growth,"S. cerevisiae deletion strains, locus YNL322C, strain KRE1, stronger effect = lower value",0.996
same,normalized growth,"S. cerevisiae deletion strains, locus YNR049C, strain mso1, stronger effect = lower value",1.01
same,normalized growth,"S. cerevisiae deletion strains, locus YNR052C, strain pop2, stronger effect = lower value",0.958
same,normalized growth,"S. cerevisiae deletion strains, locus YOL006C, strain TOP1, stronger effect = lower value",0.729
same,normalized growth,"S. cerevisiae deletion strains, locus YOL012C, strain htz1",0.603
same,normalized growth,"S. cerevisiae deletion strains, locus YOL147C, strain pex11, stronger effect = lower value",0.967
same,normalized growth,"S. cerevisiae deletion strains, locus YOR001W, strain rrp6, stronger effect = lower value",1.01
same,normalized growth,"S. cerevisiae deletion strains, locus YOR061W, strain CKA2, stronger effect = lower value",0.996
same,normalized growth,"S. cerevisiae deletion strains, locus YOR069W, strain VPS5, stronger effect = lower value",0.99
same,normalized growth,"S. cerevisiae deletion strains, locus YOR070C, strain gyp1, stronger effect = lower value",1.01
same,normalized growth,"S. cerevisiae deletion strains, locus YOR080W, strain dia2, stronger effect = lower value",1.02
same,normalized growth,"S. cerevisiae deletion strains, locus YOR083W, strain WHI5, stronger effect = lower value",1.01
same,normalized growth,"S. cerevisiae deletion strains, locus YOR106W, strain vam3, stronger effect = lower value",0.997
same,normalized growth,"S. cerevisiae deletion strains, locus YOR136W, strain idh2, stronger effect = lower value",0.996
same,normalized growth,"S. cerevisiae deletion strains, locus YOR144C, strain elg1, stronger effect = lower value",0.965
same,normalized growth,"S. cerevisiae deletion strains, locus YOR184W, strain ser1, stronger effect = lower value",0.893
same,normalized growth,"S. cerevisiae deletion strains, locus YOR231W, strain MKK1, stronger effect = lower value",0.941
same,normalized growth,"S. cerevisiae deletion strains, locus YOR265W, strain rbl2, stronger effect = lower value",1.02
same,normalized growth,"S. cerevisiae deletion strains, locus YOR270C, strain vph1, stronger effect = lower value",0.963
same,normalized growth,"S. cerevisiae deletion strains, locus YOR290C, strain snf2, stronger effect = lower value",0.98
same,normalized growth,"S. cerevisiae deletion strains, locus YOR316C, strain cot1, stronger effect = lower value",0.959
same,normalized growth,"S. cerevisiae deletion strains, locus YPL051W, strain arl3, stronger effect = lower value",0.998
same,normalized growth,"S. cerevisiae deletion strains, locus YPL055C, strain LGE1, stronger effect = lower value",0.945
same,normalized growth,"S. cerevisiae deletion strains, locus YPL078C, strain atp4, stronger effect = lower value",1.01
same,normalized growth,"S. cerevisiae deletion strains, locus YPL106C, strain sse1, stronger effect = lower value",1.04
same,normalized growth,"S. cerevisiae deletion strains, locus YPL240C, strain hsp82, stronger effect = lower value",1
same,normalized growth,"S. cerevisiae deletion strains, locus YPL241C, strain CIN2, stronger effect = lower value",0.0807 (active)
same,normalized growth,"S. cerevisiae deletion strains, locus YPL256C, strain CLN2, stronger effect = lower value",0.933
same,normalized growth,"S. cerevisiae deletion strains, locus YPR119W, strain clb2, stronger effect = lower value",0.963
same,normalized growth,"S. cerevisiae deletion strains, locus YPR141C, strain kar3, stronger effect = lower value",0.992
same,normalized growth,"S. cerevisiae deletion strains, locus YPR163C, strain tif3, stronger effect = lower value",0.904 (active)
same,normalized growth,"S. cerevisiae deletion strains, locus YPR167C, strain met16, stronger effect = lower value",0.954
same,normalized growth,"S. cerevisiae deletion strains, strain wtn01, stronger effect = lower value",0.916
same,normalized growth,"S. cerevisiae strains, strain wild type, stronger effect = lower value",1
